Common to all, as to experiment: cross-linking mass spectrometry
The target of test [1] is CEP126 (UniProt Q9P2H0). The following applies: DSSO.
The target of test [2] is MYH11 (UniProt P35749). As to conditions: DSSO.
Test [3] addresses PRPF8 (UniProt Q6P2Q9). As to conditions: DMTMM.
Test [4] concerns the target SNU13 (UniProt P55769). The following applies: DSSO.
Test [5] concerns the target USP39 (UniProt Q53GS9). The following applies: DSSO.
Test [6] addresses CHMP3 (UniProt Q9Y3E7). As to conditions: DSSO.
The target of test [7] is CLTC (UniProt Q00610). The following applies: DSSO.
Chain of CLTC (Q00610 whole entry): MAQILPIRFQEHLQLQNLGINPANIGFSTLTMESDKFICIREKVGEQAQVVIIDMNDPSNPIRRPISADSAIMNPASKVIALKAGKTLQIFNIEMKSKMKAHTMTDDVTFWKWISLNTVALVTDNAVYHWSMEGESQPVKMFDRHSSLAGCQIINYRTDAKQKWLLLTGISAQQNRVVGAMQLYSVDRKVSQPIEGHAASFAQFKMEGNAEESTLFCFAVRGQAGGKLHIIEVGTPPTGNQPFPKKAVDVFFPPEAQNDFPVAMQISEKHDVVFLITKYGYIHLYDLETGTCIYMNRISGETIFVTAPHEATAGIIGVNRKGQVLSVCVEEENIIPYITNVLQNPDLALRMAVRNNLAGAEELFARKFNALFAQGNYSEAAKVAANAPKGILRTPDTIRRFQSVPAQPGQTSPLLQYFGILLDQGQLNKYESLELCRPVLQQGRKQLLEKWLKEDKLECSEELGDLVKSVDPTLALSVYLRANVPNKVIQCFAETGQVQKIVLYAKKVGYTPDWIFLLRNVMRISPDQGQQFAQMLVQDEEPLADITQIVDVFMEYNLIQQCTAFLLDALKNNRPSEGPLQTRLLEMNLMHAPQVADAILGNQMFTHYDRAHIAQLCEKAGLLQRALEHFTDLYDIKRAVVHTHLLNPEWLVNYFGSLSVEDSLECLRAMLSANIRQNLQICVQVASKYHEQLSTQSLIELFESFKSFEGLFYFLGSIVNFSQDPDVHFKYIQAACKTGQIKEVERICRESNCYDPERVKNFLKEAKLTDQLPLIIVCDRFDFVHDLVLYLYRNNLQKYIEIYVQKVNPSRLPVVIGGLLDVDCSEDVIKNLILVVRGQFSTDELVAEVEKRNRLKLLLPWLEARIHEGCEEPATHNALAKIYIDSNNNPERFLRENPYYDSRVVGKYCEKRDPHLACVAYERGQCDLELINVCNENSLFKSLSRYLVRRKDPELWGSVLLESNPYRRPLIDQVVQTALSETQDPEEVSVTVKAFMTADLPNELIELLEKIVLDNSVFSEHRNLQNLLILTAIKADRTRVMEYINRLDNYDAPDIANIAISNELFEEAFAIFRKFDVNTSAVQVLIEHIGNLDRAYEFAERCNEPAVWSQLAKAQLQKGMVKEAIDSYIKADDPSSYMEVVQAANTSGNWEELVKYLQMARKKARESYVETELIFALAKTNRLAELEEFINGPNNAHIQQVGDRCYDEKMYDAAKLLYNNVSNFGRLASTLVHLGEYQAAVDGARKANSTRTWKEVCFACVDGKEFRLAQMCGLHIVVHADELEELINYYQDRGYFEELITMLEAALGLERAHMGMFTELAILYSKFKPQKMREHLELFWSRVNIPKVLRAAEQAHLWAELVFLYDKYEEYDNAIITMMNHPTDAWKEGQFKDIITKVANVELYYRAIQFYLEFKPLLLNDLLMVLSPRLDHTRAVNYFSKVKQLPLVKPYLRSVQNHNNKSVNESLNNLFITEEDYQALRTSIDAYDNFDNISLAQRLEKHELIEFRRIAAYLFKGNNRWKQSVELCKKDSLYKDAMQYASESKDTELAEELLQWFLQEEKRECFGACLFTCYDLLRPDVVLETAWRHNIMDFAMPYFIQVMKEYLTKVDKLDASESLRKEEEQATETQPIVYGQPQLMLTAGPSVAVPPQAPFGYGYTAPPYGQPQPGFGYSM
Test [8] concerns the target EPS15L1 (UniProt Q9UBC2). The following applies: DMTMM.
Test [9] concerns the target BLOC1S2 (UniProt Q6QNY1). As to conditions: DSSO.
Test [10] addresses CDK5RAP2 (UniProt Q96SN8). The following applies: DSSO.
In test [11] the target is CHMP5 (UniProt Q9NZZ3).
Test [12] has as its target CHMP4B (UniProt Q9H444).
Test [13] deals with CCT3 (UniProt P49368). The following applies: DMTMM.
In test [14] the target is CHP1 (UniProt Q99653). As to conditions: DSSO.
Test [15] deals with CENPI (UniProt Q92674). The following applies: DSSO.
For test [16], the target named is CHTOP (UniProt Q9Y3Y2). The following applies: DSSO.
Test [17] addresses CNPY2 (UniProt Q9Y2B0). As to conditions: DSSO.
For test [18], the target named is CEP128 (UniProt Q6ZU80). As to conditions: DSSO.
The target in test [19] is ATP6V1F (UniProt Q16864). As to conditions: DHSO.
The target in test [20] is CCDC93 (UniProt Q567U6). As to conditions: DSSO.
Test [21] addresses CNTNAP1 (UniProt P78357). As to conditions: DSSO.
The target of test [22] is TMX3 (UniProt Q96JJ7). As to conditions: DSSO.
For test [23], the target named is BORCS6 (UniProt Q96GS4). The following applies: DSSO.
The target in test [24] is CDC5L (UniProt Q99459). The following applies: DSSO.
Test [25] deals with DNAAF1 (UniProt Q8NEP3). As to conditions: DMTMM.
In test [26] the target is EEA1 (UniProt Q15075).
Test [27] addresses EFTUD2 (UniProt Q15029). The following applies: DSSO.
For test [28], the target named is DDX23 (UniProt Q9BUQ8).
Chain of DDX23 (Q9BUQ8 whole entry): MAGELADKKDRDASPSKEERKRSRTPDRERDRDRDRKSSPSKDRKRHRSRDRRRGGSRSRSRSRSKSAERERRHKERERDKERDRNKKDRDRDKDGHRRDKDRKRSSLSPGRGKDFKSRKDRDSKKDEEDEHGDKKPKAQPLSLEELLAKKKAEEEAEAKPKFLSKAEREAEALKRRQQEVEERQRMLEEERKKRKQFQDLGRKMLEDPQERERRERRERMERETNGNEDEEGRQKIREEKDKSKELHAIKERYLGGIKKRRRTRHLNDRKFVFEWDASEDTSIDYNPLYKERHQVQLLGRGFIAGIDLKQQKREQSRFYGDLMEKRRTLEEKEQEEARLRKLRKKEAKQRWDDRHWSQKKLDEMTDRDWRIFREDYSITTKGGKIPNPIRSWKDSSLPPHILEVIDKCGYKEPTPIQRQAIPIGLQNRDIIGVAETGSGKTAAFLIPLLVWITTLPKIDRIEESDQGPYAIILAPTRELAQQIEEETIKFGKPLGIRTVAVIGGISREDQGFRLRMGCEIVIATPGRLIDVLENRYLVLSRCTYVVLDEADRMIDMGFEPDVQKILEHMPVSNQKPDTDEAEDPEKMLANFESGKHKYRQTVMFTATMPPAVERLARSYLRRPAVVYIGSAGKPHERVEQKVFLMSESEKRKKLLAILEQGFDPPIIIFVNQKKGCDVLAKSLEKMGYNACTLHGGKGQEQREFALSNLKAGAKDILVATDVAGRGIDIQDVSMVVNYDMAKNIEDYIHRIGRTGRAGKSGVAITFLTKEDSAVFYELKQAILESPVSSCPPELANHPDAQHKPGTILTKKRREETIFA
The target in test [29] is EMC2 (UniProt Q15006). The following applies: DSSO.
The target of test [30] is DYNC1I2 (UniProt Q13409). The following applies: DMTMM.
In test [31] the target is DHCR7 (UniProt Q9UBM7). The following applies: DSSO.
In test [32] the target is LCLAT1 (UniProt Q6UWP7). As to conditions: DSSO.
For test [33], the target named is RPN1 (UniProt P04843). As to conditions: DSSO.
The target of test [34] is CPVL (UniProt Q9H3G5). As to conditions: DSSO.
Test [35] has as its target LIPA (UniProt P38571). The following applies: DMTMM.
The target of test [36] is PHF5A (UniProt Q7RTV0). As to conditions: DSSO.
In test [37] the target is SF3B6 (UniProt Q9Y3B4). As to conditions: DSSO.
Test [38] deals with DEF8 (UniProt Q6ZN54). The following applies: DSSO.
Test [39] has as its target FBRS (UniProt Q9HAH7). The following applies: DMTMM.

Chain of PGRMC1, O00264 (O00264 whole entry): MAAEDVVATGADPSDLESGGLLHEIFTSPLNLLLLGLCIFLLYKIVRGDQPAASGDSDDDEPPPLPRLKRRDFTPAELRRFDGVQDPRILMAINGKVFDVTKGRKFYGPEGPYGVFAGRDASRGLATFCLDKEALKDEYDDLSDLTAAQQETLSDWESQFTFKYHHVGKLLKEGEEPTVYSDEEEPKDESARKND
Chain of PRPF6, O94906 (O94906 whole entry): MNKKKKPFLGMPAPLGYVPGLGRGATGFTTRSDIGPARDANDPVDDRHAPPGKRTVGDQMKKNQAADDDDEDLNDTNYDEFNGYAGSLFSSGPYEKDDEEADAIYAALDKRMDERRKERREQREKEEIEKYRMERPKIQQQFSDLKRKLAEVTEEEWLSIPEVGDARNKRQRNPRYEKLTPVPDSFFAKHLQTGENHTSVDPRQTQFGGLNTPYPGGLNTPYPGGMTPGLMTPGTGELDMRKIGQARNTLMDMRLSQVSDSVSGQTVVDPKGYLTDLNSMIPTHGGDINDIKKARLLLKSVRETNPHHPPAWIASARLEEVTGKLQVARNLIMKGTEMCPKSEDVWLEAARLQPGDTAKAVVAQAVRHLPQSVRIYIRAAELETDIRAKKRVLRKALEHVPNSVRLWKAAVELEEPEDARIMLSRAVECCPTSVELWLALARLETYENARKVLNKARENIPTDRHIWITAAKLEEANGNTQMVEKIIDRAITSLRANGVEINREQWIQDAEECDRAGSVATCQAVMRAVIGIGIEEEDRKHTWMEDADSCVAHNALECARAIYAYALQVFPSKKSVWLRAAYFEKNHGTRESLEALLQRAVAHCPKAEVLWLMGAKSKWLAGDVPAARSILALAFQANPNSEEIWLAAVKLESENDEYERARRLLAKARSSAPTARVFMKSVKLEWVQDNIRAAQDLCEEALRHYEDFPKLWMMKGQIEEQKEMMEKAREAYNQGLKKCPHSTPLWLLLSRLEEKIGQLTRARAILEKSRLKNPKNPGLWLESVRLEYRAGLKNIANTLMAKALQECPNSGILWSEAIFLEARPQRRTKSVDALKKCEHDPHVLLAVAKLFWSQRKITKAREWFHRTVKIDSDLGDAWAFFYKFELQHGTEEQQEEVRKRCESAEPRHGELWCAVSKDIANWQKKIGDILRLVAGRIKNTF
Chain of SF3B1, O75533 (O75533 whole entry): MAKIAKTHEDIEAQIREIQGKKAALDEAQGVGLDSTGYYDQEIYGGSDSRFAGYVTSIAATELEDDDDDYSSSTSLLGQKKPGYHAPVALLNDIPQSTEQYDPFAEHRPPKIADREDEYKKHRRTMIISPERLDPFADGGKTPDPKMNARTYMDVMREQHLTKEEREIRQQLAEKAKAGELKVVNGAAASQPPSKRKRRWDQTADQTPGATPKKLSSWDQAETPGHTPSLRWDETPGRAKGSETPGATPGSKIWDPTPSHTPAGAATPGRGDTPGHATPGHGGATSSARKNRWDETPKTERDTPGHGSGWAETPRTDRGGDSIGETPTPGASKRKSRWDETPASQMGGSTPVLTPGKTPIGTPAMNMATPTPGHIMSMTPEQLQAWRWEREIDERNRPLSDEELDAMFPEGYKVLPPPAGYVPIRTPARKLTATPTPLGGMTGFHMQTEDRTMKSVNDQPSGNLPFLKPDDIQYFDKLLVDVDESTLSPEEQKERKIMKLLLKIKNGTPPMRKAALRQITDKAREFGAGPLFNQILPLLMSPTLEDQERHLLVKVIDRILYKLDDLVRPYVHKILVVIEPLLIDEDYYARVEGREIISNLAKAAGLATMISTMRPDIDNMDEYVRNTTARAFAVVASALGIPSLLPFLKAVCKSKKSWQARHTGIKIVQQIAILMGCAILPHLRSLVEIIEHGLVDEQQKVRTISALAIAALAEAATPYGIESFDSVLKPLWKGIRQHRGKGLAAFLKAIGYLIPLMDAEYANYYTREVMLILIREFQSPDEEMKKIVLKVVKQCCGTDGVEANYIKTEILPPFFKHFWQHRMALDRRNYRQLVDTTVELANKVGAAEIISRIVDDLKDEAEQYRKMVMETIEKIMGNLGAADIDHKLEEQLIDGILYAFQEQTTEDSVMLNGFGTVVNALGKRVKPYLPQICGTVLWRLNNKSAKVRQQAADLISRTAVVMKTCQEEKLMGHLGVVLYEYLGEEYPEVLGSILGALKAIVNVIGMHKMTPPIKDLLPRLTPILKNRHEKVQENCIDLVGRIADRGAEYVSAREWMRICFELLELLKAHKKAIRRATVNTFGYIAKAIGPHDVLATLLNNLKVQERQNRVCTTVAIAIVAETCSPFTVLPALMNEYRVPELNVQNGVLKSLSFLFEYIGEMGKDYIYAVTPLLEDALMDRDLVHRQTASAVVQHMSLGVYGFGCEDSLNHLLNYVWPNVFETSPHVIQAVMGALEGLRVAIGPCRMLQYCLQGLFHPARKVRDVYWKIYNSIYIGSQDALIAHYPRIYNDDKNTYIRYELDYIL
Chain of SNRPE, P62304 (P62304 whole entry): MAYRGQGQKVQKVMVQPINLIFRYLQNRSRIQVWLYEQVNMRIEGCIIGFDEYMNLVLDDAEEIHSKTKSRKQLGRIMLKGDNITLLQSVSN

In the case of PRPF6, O94906, the cross-linked residues result is reported as “K137 - K501” in test [1]; “K137 - K1842” in test [2]; “E100 - K480” in [3]; “K775 - K113” in test [4]; “K137 - K459” in test [5].
Regarding CHMP2A, O43633, the cross-linked residues result in [6] is given as “K9 - K106”.
With AP2A1, O95782, the cross-linked residues result in test [7] is reported as “K403 - K189”; in test [8], “K880 - E706”.
On to SNAPIN, O95295, for which the cross-linked residues result in [9] is “K73 - K92”.
Take PCNT, O95613: the cross-linked residues entry in test [10] is “K2383 - K1865”.
In the case of CHMP4B, Q9H444, the cross-linked residues entry in test [11] (DHSO) is “E90 - E41”; in [11] (DSSO) it was “K14 - K114”.
In the case of XPA, P23025, the cross-linked residues entry in test [12] (DMTMM) is “K217 - E48”.
In the case of CCT6A, P40227, the cross-linked residues entry in test [13] was “K530 - E69”.
On to GPAT4, Q86UL3, for which the cross-linked residues entry in test [14] is listed as “K426 - K40”.
Take PDCD6IP, Q8WUM4: the values for the cross-linked residues entry in test [15] and in test [12] (DSSO) were “K285 - K618” and “K215 - K207”, respectively.
As to DDX39B, Q13838, in test [16], the cross-linked residues entry is given as “K188 - K226”.
Consider CLTA, P09496, for which the cross-linked residues entry in test [7] was “K156 - K1264”.
Turning to HSP90B1, P14625, in test [17], the cross-linked residues result was “K161 - K49”.
For ODF2, Q5BJF6, in test [18], the cross-linked residues result is “K780 - K552”.
For ATP6V1A, P38606, the cross-linked residues entry in [19] is on record as “D562 - E49”.
As for GPAT3, Q53EU6, the cross-linked residues result in test [14] was “K81 - K188”.
On to PLXNC1, O60486, for which the cross-linked residues result in test [7] is listed as “K1347 - K1612”.
Consider RPL7A, P62424, for which the cross-linked residues entry in [20] is listed as “K245 - K625”.
CANX, P27824: the cross-linked residues result in test [21] is given as “K227 - K489”; in test [22], “K210 - K267”.
For the substance BLOC1S2, Q6QNY1, the cross-linked residues result in [23] is reported as “K92 - K224”.
On to BCAS2, O75934, for which the cross-linked residues result in [24] was “K177 - K771”.
As for MSL1, Q68DK7, in [25], the cross-linked residues result is recorded as “K509 - E532”.
RAB9A, P51151: the cross-linked residues entry in test [26] (DSSO) is recorded as “K4 - K1340”.
For SNRPD2, P62316, the cross-linked residues result in test [27] is “K6 - K352”.
As for SNRNP200, O75643, the cross-linked residues entry in test [28] (DSSO) is on record as “K14 - K251”.
With DMD, P11532, in [26] (DMTMM), the cross-linked residues entry is listed as “E2453 - K227”.
Turning to EMC8, O43402, the cross-linked residues entry in [29] is on record as “K100 - K136”.
For SNRPE, P62304, in test [27], the cross-linked residues result was “K12 - K341”.
Consider DYNLL1, P63167, for which, in [30], the cross-linked residues result is reported as “K36 - E159”.
As for PGRMC1, O00264, the cross-linked residues result in [31] is listed as “K102 - K13”; in test [32], “K105 - K221”; in test [33], “K105 - K524”.
In the case of EFTUD2, Q15029, the results for the cross-linked residues entry in test [28] (DMTMM) and in test [28] (DSSO) were “D860 - K196” and “K244 - K196”, respectively.
As to ACADL, P28330, the cross-linked residues entry in test [26] (DMTMM) is on record as “K92 - D1321”.
For the substance CTSD, P07339, the cross-linked residues entry in [34] is “K127 - K423”; in [35] it was “D238 - K304”.
SF3B1, O75533: the cross-linked residues entry in test [34] was “K163 - K423”; in [36] it was “K554 - K13”; in test [37], “K214 - K7”.
On to WDR45B, Q5MNZ6, for which the cross-linked residues entry in test [38] is given as “K42 - K180”.
THOC3, Q96J01: the cross-linked residues result in test [39] was “K343 - E3”.

Values taken from doi:10.1101/2025.02.07.636106.
